From the supplement of paper PMC7411640
Where a name gives a salt, the structure may show the parent alone.

What follows are compounds tested on MDA-MB-468 (assay: phospho-S6 immunofluorescence (DAPI-normalised), per-plate z-score; higher = higher phospho-S6 signal (less pathway suppression)). Settings: co-treatment: lapatinib 1 uM; 24 h.
Protocol: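 GPCR-targeted compound library (MedChemExpress HY-L006) tested on MDA-MB-468 PTEN-null TNBC cells in 384-well plates at 0.1, 1 or 10 uM, combined with vehicle, GDC0941 450 nM or lapatinib 1 uM, for 24 h. Phospho-S6 (S240/244) immunofluorescence normalised to DAPI and expressed as a per-plate z-score; values are the mean of biological triplicates.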
In the case of `O=c1ccccn1CC1(O)CCN(Cc2ccccc2)CC1` (compound 10 µM), the “phospho-S6 immunofluorescence (z-score)” value is reported as -0.19.
`CCCCc1nc(Cl)c(CO)n1Cc1ccc(-c2ccccc2-c2nnn[nH]2)cc1` [Losartan (potassium)] (compound 10 µM) was tested, and the “phospho-S6 immunofluorescence (z-score)” value was 0.83.
With `COc1cc2nc(N3CCN(C(=O)C4COc5ccccc5O4)CC3)nc(N)c2cc1OC` (centres undefined) [Doxazosin (mesylate)] (compound 10 µM) the “phospho-S6 immunofluorescence (z-score)” value was -7.7.
In the case of `CC(C)C[C@H](NC(=O)CNC(=O)[C@H](Cc1ccc(O)cc1)NC(=O)[C@H](CO)NC(=O)[C@H](Cc1c[nH]c2ccccc12)NC(=O)[C@H](Cc1cnc[nH]1)NC(=O)[C@@H]1CCC(=O)N1)C(=O)N[C@@H](CCCNC(=N)N)C(=O)N1CCC[C@H]1C(=O)NCC(N)=O` [Gonadorelin (acetate)] (compound 10 µM), the “phospho-S6 immunofluorescence (z-score)” value is reported as 0.57.
For `Cc1nc(C(=O)N2CCC[C@H]2Cc2nnc(-c3ccccc3)o2)c(-c2ccccc2F)s1` (compound 10 µM), the “phospho-S6 immunofluorescence (z-score)” value was 0.29.
With `CCCc1nc2c(C)cc(-c3nc4ccccc4n3C)cc2n1Cc1ccc(-c2ccccc2C(=O)O)cc1` [Telmisartan] (compound 10 µM) the “phospho-S6 immunofluorescence (z-score)” value was 1.6.
In the case of `COc1ccccc1Oc1c(NS(=O)(=O)c2ccc(C)cn2)nc(-c2ccncc2)nc1OC` [Avosentan] (compound 10 µM), the “phospho-S6 immunofluorescence (z-score)” value is reported as -0.67.
For `COc1cc(/C=C/C(=O)O)ccc1O` [Ferulic acid (sodium)] (compound 10 µM), the “phospho-S6 immunofluorescence (z-score)” value was 0.36.
`Cc1ccc(Sc2ccccc2N2CCNCC2)c(C)c1` [Vortioxetine (hydrobromide)] (compound 10 µM) was tested, and the “phospho-S6 immunofluorescence (z-score)” value was -11.4.
